The source of these data is PubChem BioAssay (NCI).

This is part of a sample that, as a whole, favours compounds with a hit. Of some 83,000 tested, about 20% had one in any assay.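 48-hour exposure, single concentration, 96-well plates; percent growth endpoint where 0 means no net growth. Active: below 10.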 Unmarked numbers belong to inactive results. Active and inactive are the calls of the source.

Experiment in all cases: NCI-60 one-dose screen, 48 h (100 = growth as untreated, 0 = no growth, -100 = all killed)
Holding throughout (conditions): 10 µM unless noted

For test [1], the system named is SK-MEL-2 melanoma.
The subject of test [2] is EKVX NSCLC.
For test [3], the system named is SN12C renal.
Test [4] has as its system UO-31 renal.
The test system of test [5] is TK-10 renal.
In test [6] the test system is ACHN renal.
Test [7] has as its system CAKI-1 renal.
Test [8] deals with A498 renal.
In test [9] the test system is CCRF-CEM leukemia.
Test [10] relates to MOLT-4 leukemia.
Test [11] relates to OVCAR-8 ovarian.
For test [12], the system named is OVCAR-5 ovarian.
Test [13] deals with OVCAR-4 ovarian.
Test [14] relates to SK-OV-3 ovarian.
In test [15] the test system is IGROV1 ovarian.
Test [16] relates to OVCAR-3 ovarian.
Test [17] relates to HS 578T breast.
Test [18] deals with NCI/ADR-RES ovarian.
For test [19], the system named is RPMI-8226 leukemia.

In the case of `Cc1ccc(/C=C2\C(=O)N(C)c3ccc(S(=O)(=O)Nc4ccc(C(C)(C)C)cc4)cc32)s1`, the growth in [1] was 90.3%; in test [2], 54.3%; in [3], 36.7%; in test [4], 56.9%; in [5], 70.2%; in test [6] it was 59.8%. Further, the growth in test [7] was 55.2%; in test [8], 75.9%; in test [9] it was 65.6%; in test [10] it was 78.2%; in [11], 29.5%; in test [12], 69.4%. The growth in test [13] was -1.02% (active); in [14], 76.4%; in test [15], 63.9%; in [16] it was 11.4%; in test [17] it was -5.78% (active); in [18] it was 62.1%.
Regarding `Cc1nc2ccccc2n1CC1NC(=O)NC1=O` (stereo unspecified), the growth is 104% in test [1]; 97.9% in [2]; 97.7% in test [3]; 94.7% in test [4]; 102% in [5]; 102% in test [6]. Further, the growth in [7] was 96%; in test [8], 88.8%; in test [9], 107%; in test [10], 96%; in test [11] it was 96.4%; in [12], 99.3%. In addition, the growth in test [13] was 102%; in test [14] it was 95.9%; in test [15], 104%; in test [16], 105%; in [17], 102%; in test [18], 107%.
For the molecule `COc1ccc(-c2nc(SCCC(C)C)nc(N/N=C\c3cccc(Cl)c3)c2C#N)cc1`, the growth is 98.3% in [1]; 77.3% in test [2]; 41.9% in test [3]; 48.9% in test [4]; 47.1% in [5]; 17.9% in test [6]. Besides, the growth in test [7] is 61%; in test [8] it was 42.5%; in test [9], 50%; in [10], 74.7%; in test [11], 57.7%; in [12], 84.3%. The growth is -13.4% (active) in test [13]; 84% in [14]; 76.2% in test [15]; 38.5% in test [16]; 20.7% in [17]; 79.2% in test [18].
With `N/C(=N/N=C/c1ccccc1)N/N=C\c1ccccc1`, the growth was 42.1% in [1]; 76.5% in test [2]; 67.4% in test [3]; 68.2% in [4]; 73.9% in [5]; 76% in test [6]. In addition, the growth in [7] is 62.9%; in [8], 66.6%; in [9], 50.6%; in test [10], 30.4%; in test [11] it was 65.2%; in test [12] it was 83.4%. Also, the growth is 87.2% in test [13]; 72.4% in test [14]; 73% in [15]; 12.6% in [16]; 67.7% in [17]; 10.7% in [18].
As for `CCCCNC(=O)Oc1ccc2c(=O)c3sc4c(=O)c5ccccc5c(=O)c4c3c(=O)c2c1`, the growth in test [1] is -54.7% (active); in test [2], -77.7% (active); in test [3], -86.3% (active); in test [4], -56.7% (active); in test [5], -95.2% (active); in test [6] it was -88.9% (active). Besides, the growth is -75.4% (active) in test [7]; -98.8% (active) in test [8]; -29.4% (active) in [9]; -44.4% (active) in test [10]; -20.4% (active) in test [11]; -73.6% (active) in test [12]. Besides, the growth in test [13] is -95.4% (active); in test [14], -93.9% (active); in test [15] it was -25.6% (active); in test [16], -69.5% (active); in test [17], 2.8% (active); in [18], -19.3% (active).
Consider `CCN(CC)c1ccc(C(=O)c2ccc(N(CC)CC)cc2)cc1`, for which the growth in test [1] is 18.7%; in [2] it was 55%; in test [3], 40.8%; in [4] it was 60.4%; in test [5] it was 35.1%; in test [6] it was 53.1%. Also, the growth in [7] is 43.4%; in test [8], 41.1%; in [9], 19.8%; in test [10], 24.3%; in test [11] it was 32.2%; in [12] it was 40.8%. The growth in test [13] is 61.4%; in test [14] it was -1.44% (active); in test [15] it was 37.3%; in test [16], -20.3% (active); in [17], 36.2%; in test [18], -27.8% (active).
In the case of `COc1cc(/C=N/NC(=O)Cn2c(C(C)C)nc3ccccc32)ccc1O`, the growth in test [1] was 105%; in test [2], 103%; in test [3] it was 94.7%; in test [4], 84.5%; in [5], 106%; in test [6], 99.6%. For the same molecule, the growth in test [7] was 91.8%; in test [8], 81.9%; in test [9], 94.5%; in [10], 93.6%; in [19] it was 87%; in test [11] it was 98.8%. Besides, the growth in test [12] was 94.6%; in test [14], 100%; in test [15], 91.1%; in test [16], 108%; in [17], 98.2%; in test [18], 99.3%.
`CN(C)CCNc1nc2ccccc2c2c1c1c(n2Cc2ccccc2)-c2ccccc2C1=O`: the growth in test [1] was -74.6% (active); in test [2], -87.8% (active); in test [3] it was -89.1% (active); in test [4], -77.8% (active); in test [5] it was -80% (active); in test [6], -98.4% (active). In addition, the growth in [7] is -80.1% (active); in [8], -96.4% (active); in test [9] it was -60.6% (active); in test [10], -84.3% (active); in [19], -72.7% (active); in [11], -53% (active). Further, the growth in [14] is -92.5% (active); in test [15], -72.9% (active); in [16] it was -79.2% (active); in test [17], -90.4% (active); in test [18] it was -72.6% (active).
With `CC(=O)N1C(=S)NC(=O)C1Cn1c(-c2ccccc2)nc2ccccc21` (stereo unspecified), the growth is 109% in test [1]; 96.3% in test [2]; 98.6% in test [3]; 80.8% in [4]; 121% in test [5]; 100% in test [6]. Further, the growth was 90.4% in test [7]; 70.7% in test [8]; 97.1% in test [9]; 96.5% in [10]; 102% in test [11]; 103% in test [12]. Moreover, the growth in [13] was 102%; in [14], 94.3%; in test [15], 92.5%; in [16], 101%; in test [17], 96%; in test [18] it was 102%.
